Compounds with a hit are over-represented: about 3.4% of the library has one in this group of screens.
MEKK3 PB1 HTS – raises or lowers MEK5 binding to the human MEKK3 PB1 domain; bead-based flow cytometry, Alexa488-MEK5 binding to MEKK3; actives lie on both sides; 0 = blocked by unlabeled MEK5, 100 = vehicle; binding response (% of control), % at 10 µM; 290,000 tested, 1.4% active;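 active = binding response more than 3 SD above or below the average of its plate-row segment, actives on both sides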;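 note: Alexa488 bead fluorescence after subtracting the streptavidin-only scavenger bead signal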
MEKK2 WT-MEK5 – raises or lowers MEK5 binding to wildtype human MEKK2 PB1 domain; Q9Y2U5; bead flow cytometry, Alexa488-MEK5 binding to MEKK2 WT; actives lie on both sides; binding response (% of control), % at 10 µM; 290,000 tested, 1.1% active; in the data active = binding response below about 67% or above about 130%
ANO1 activ – activators or potentiators of mouse TMEM16A chloride channel. HEK293 TMEM16A/YFP-H148Q/I152L, iodide quench fluorescence; stronger effect = lower value. B-score at 10 µM. 340,000 tested, 0.3% active;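 active = fluorescence-ratio B-score plate-corrected deviation score at least 3 library SD below zero, with starting fluorescence score within 5 deviations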;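 note: channel opened by trigger with iodide after compound preincubation; score built on the fluorescence ratio of max minus min over baseline; more negative score means more quench and so TMEM16A activation or potentiation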
NTR1 ag – agonists of human neurotensin receptor NTR1 | P30989 | NTR1-U2OS beta-arrestin-GFP spot imaging, agonist mode | activation, % at 20 µM | 330,000 tested, 0.17% active | AID 493036;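 active = activation at or above 40% of the spot to cytoplasm intensity ratio, with at least 20 cells analyzed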;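 note: 0% = DMSO without peptide and 100% = 100 nM NTR1 peptide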
Target sequence (P30989 whole entry, looked up): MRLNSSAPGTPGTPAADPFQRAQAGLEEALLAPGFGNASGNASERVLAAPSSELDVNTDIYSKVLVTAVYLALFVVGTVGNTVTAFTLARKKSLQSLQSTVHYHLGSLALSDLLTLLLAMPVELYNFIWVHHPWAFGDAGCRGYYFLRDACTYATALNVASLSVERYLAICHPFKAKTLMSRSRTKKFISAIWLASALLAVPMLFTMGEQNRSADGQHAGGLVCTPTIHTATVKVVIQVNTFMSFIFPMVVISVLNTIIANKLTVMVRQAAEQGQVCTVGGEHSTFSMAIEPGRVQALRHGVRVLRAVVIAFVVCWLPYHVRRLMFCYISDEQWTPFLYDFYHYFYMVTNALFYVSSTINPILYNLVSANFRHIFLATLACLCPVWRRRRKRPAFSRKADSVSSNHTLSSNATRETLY
ANO1 block – mouse TMEM16A channel inhibition, primary screen; normalized B-score (activity score, 25-100; higher = stronger inhibition) at 10 µM; 310,000 tested, 1.2% active; AID 588511; HEK293 TMEM16A/YFP iodide influx fluorescence, ionomycin;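 active = ratio plate-corrected score three or more library SD toward inhibition, starting fluorescence score within five deviations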;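 note: score derived from kinetic fluorescence span divided by baseline fluorescence per well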
MEKK2 mut-MEK5 – signal of MEK5 binding to mutant human MEKK2 PB1 domain | 290,000 tested, 0.35% active | percent response, % at 10 µM | bead flow cytometry, Alexa488-MEK5 binding to MEKK2 mutant; in the data active = percent response above about 24%, passing the limit was not always enough
MEKK2wt confirm – raises or lowers MEK5 binding to wildtype human MEKK2, retest; AID 1892; binding response (% of control), % at 10 µM; bead flow cytometry, Alexa488-MEK5 binding to MEKK2 WT; actives lie on both sides; 5,900 tested, 2.4% active; shares compounds with MEKK3 PB1 HTS; in the data active = binding response below about 16% or above about 210%; inactive = in between
MEKK2mut confirm – signal of MEK5 binding to mutant human MEKK2, retest. shares compounds with MEKK3 PB1 HTS. percent response, % at 10 µM. 5,900 tested, 2% active. bead flow cytometry, Alexa488-MEK5 binding to MEKK2 mutant; in the data active = percent response mostly above about 71%, no sharp cut-off; inactive = mostly below about 38%;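 note: higher means compound restores mutant binding toward wildtype level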
MEKK3-MEK5 inh – MEKK3-MEK5 PB1 inhibition, single concentration confirmation; shares compounds with MEKK3 PB1 HTS; bead flow cytometry, Alexa488-MEK5 binding to MEKK3; stronger effect = lower value; binding response (% of control), % at 10 µM; 5,900 tested, 1.8% active; AID 1894;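 active = binding response below 72% of control, or above a set upper limit, though filed actives all read lower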;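 note: 100% = DMSO only wells and 0% = binding blocked by excess unlabeled MEK5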
Active calls of the source: *; i = inactive; / = not tested or not shown; [ ] = dose if it differs, or a comment.

SMILES | MEKK3 PB1 HTS | MEKK2 WT-MEK5 | ANO1 activ | NTR1 ag | ANO1 block | MEKK2 mut-MEK5 | MEKK2wt confirm | MEKK2mut confirm | MEKK3-MEK5 inh
CCC(=O)Nc1nc2ccc(S(C)(=O)=O)cc2s1 | 124.0 | 108.0 | i | 2.2 | i | 5.0 | / | / | /
Cc1cc(NC(=O)CSc2nc3ccccc3c(=O)n2CCCC(=O)NCc2ccco2)n[nH]1 | 99.0 | 99.0 | i | -1.5 | i | 0.0 | / | / | /
CCOC(=O)c1c(CN2CCN(Cc3ccccc3)CC2)n(C)c2cc(Br)c(OC)cc12 | 105.0 | 135.0* | i | 6.3 | i | 7.0 | 173.0 | 38.0 | 108.0
CCOc1ccc(-c2nc(CSCC(=O)NCC3CCCO3)c(C)o2)cc1 (centres undefined) | 100.0 | 102.0 | i | 0.8 | i | 2.0 | / | / | /
Cc1nnc(N)s1 | 73.0*[inhibitor] | 82.0 | i | -0.3 | i | -37.0 | 101.0 | 0.0 | 101.0
Cc1c(CCOC(=O)C2C3CC4CC(C3)CC2C4)sc[n+]1CC(=O)c1ccc(Br)cc1 (centres undefined) | 87.0 | 157.0* | i | 18.3 | i | 21.0 | 180.0 | 40.0 | 105.0
O=C(CSc1nc(-c2ccccc2)c(-c2ccccc2)[nH]1)NCC1CCCO1 (centres undefined) | 93.0 | 54.0*[inhibitor] | i | 1.0 | i | -20.0 | 98.0 | -8.0 | 95.0
CCOC(=O)Cc1csc(NC(=O)CC(C)(C)CC(=O)O)n1 | 128.0* | 131.0 | i | -0.1 | i | 25.0 | 97.0 | -2.0 | 100.0
C/C(=N\Nc1ccc([N+](=O)[O-])cc1[N+](=O)[O-])c1ccc(-n2nncc2C(C)(C)C)cc1 | 107.0 | 103.0 | i | 2.8 | i | 12.0 | / | / | /
N#Cc1ccccc1-c1ccccc1C(=O)N1CCCCC1 | 101.0 | 116.0 | i | 0.0 | i | 15.0 | / | / | /
Cc1cccc(C(C)(C)C)c1OCCn1ccnc1 | -1.0*[inhibitor] | -1.0*[inhibitor] | i | -0.2 | i | -21.0 | 92.0 | -5.0 | 98.0
Cc1cnc(C(=O)Nc2ccccc2F)cn1 | 2.0*[inhibitor] | 1.0*[inhibitor] | i | 0.9 | i | -19.0 | 105.0 | 3.0 | 102.0
O=C(CN1CCN(Cc2ccc(Cl)cc2)CC1)N/N=C/c1ccccc1F | 68.0*[inhibitor] | 57.0*[inhibitor] | i | 1.5 | i | -30.0 | 103.0 | 0.0 | 96.0
COc1ccc(S(=O)(=O)N2CCCCCC2)cc1NC(=O)c1ccccc1F | / | / | i | 0.2 | / | / | / | / | /
CCCCC(=O)Nc1nnc(C2=COCCO2)o1 | 97.0 | 97.0 | i | 1.1 | i | -3.0 | / | / | /
COc1cc2c(cc1OC)C(c1ccc(-c3cc(Cl)ccc3Cl)o1)=NCC2 | 94.0 | 108.0 | i | 3.6 | i | 3.0 | / | / | /
CCOC(=O)C1(CC2CCCCO2)CCN(Cc2ccccc2-c2ccco2)CC1 (centres undefined) | 106.0 | 99.0 | i | 0.9 | i | -8.0 | / | / | /
CC(Nc1ccccc1)c1ccncc1 (centres undefined) | 133.0* | 124.0 | i | 0.2 | i | 6.0 | 102.0 | -26.0 | 98.0
COc1ccccc1C(=O)NCCCn1cc(Br)c(C)n1 | 122.0 | 138.0* | i | -0.3 | i | 14.0 | 114.0 | 12.0 | 107.0
COc1ccc(S(=O)(=O)N2CCC(n3cnc4cc(C(F)(F)F)ccc43)CC2)cc1 | 126.0* | 107.0 | i | 0.7 | i | 4.0 | 105.0 | 1.0 | 103.0
Cn1cccc1CC(=O)NNC(=O)Nc1ccc(F)cc1 | 147.0* | 109.0 | i | 0.7 | i | -1.0 | 106.0 | 10.0 | 105.0
CCOC(=O)C1=C(C)Nc2nc3ccccc3n2C1c1ccncc1 (centres undefined) | 102.0 | 103.0 | i | -2.0 | i | 2.0 | / | / | /
COc1ccc(C(=O)NC(C)c2ccc(-n3ccnc3)cc2)c(OC)c1 (centres undefined) | 106.0 | 111.0 | i | 1.3 | i | 9.0 | / | / | /
CCn1cc([N+](=O)[O-])c(C(=O)Nc2ccn(Cc3ccccc3F)n2)n1 | 97.0 | 100.0 | i | 0.5 | i | 8.0 | / | / | /
Cc1nc2cc(NC(=O)COc3ccc(C#N)cc3)ccc2n1-c1ccccc1 | 2.0*[inhibitor] | 2.0*[inhibitor] | i | -0.1 | i | -16.0 | 98.0 | -3.0 | 101.0
SMILES | MEKK3 PB1 HTS | MEKK2 WT-MEK5 | ANO1 activ | NTR1 ag | ANO1 block | MEKK2 mut-MEK5 | MEKK2wt confirm | MEKK2mut confirm | MEKK3-MEK5 inh
Cc1cc2cc(CNS(=O)(=O)c3ccc4ccccc4c3)ccc2n1C | 100.0 | 96.0 | i | -3.8 | i | 2.0 | / | / | /
COc1cc(CN(CCN(C)C)Cc2ccccc2)ccc1OCc1ccccc1 | 106.0 | 138.0* | i | 1.3 | i | 10.0 | 126.0 | 14.0 | 106.0
Cc1cc(C)n2c(Nc3ccc4c(c3)OCCO4)c(-c3ccco3)nc2n1 | 103.0 | 101.0 | / | / | / | 1.0 | / | / | /
O=C(O)c1ccc(Oc2c(C(F)(F)F)oc3cc(O)ccc3c2=O)cc1 | 108.0 | 101.0 | i | 0.8 | i | -5.0 | / | / | /
Cc1oc(-c2ccccc2)nc1CSc1nc2c(c(=O)[nH]1)CCC2 | 60.0*[inhibitor] | 74.0 | i | 11.0 | i | -8.0 | 109.0 | 4.0 | 102.0
O=C(CCc1nc(-c2ccccc2)no1)NCc1cccnc1 | 100.0 | 100.0 | i | -0.6 | i | 4.0 | / | / | /
COc1cc(/C=N/OCC(=O)Nc2ccc(OC(F)F)cc2)ccc1OCc1ccccc1 | 135.0* | 108.0 | i | 0.1 | i | -1.0 | 99.0 | -7.0 | 101.0
COCCNc1nnc(SCC(=O)Nc2sc3c(c2C(=O)c2ccccc2)CCCC3)s1 | 131.0* | 106.0 | i | 0.3 | i | 0.0 | 99.0 | -4.0 | 102.0
CC(=O)c1ccc(Nc2cnn(C34CC5CC(CC(CC(=O)O)(C5)C3)C4)c(=O)c2Cl)cc1 | 105.0 | 106.0 | i | -2.1 | i | 3.0 | / | / | /
CCc1ccc(C2CC(=O)N3CN(c4ccccc4)CSC3=C2C#N)cc1 (centres undefined) | 109.0 | 107.0 | i | 6.1 | i | 0.0 | / | / | /
CC(C)(C)c1ccc(Cn2nnc3c(=O)[nH]c(C4CCN(C(=O)c5ccco5)CC4)nc32)cc1 | 103.0 | 99.0 | i | 18.8 | / | -3.0 | / | / | /
